Data: PubChem BioAssay (NCI)
The panel holds about 79,000 compounds, 15% with a hit somewhere; the sample as a whole holds those more often. Activity calls are given as the source filed them. Cut-off read from the data, not from the text of the source: active = growth inhibition above about 70%; inactive = the rest.

Assays:
[1] = NCI Yeast Anticancer Drug Screen. Data for the rad52 strain (AID 147);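 note: 0% = growth of vehicle-treated control cultures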; conditions: S. cerevisiae rad52 mutant growth inhibition, active compounds read high
Procedure, shortened: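 DNA repair-defective yeast; compound exposure; growth scored against vehicle controls.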

[2] = NCI Yeast Anticancer Drug Screen. Data for the wt1 strain (AID 149);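 note: 0% = growth of vehicle-treated wt1 cultures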; conditions: S. cerevisiae wt1 strain (SPY 50644) growth inhibition, active compounds read high
Procedure, shortened: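 Growth inhibition read against vehicle controls after compound exposure of the wt1 yeast strain.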

[3] = NCI Yeast Anticancer Drug Screen. Data for the rad50EPP+ strain (AID 151);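 note: 0% = growth of vehicle-treated control cultures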; conditions: S. cerevisiae rad50 mutant strain, active compounds read high
Procedure, shortened: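 rad50EPP+ yeast treated with test compounds. Readout: growth vs vehicle control.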

[4] = NCI Yeast Anticancer Drug Screen. Data for the mgt1 strain (AID 153); conditions: S. cerevisiae mgt1 mutant growth inhibition, active compounds read high
Procedure, shortened: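 Growth inhibition relative to vehicle controls was scored for the mgt1 yeast strain after compound exposure.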

[5] = NCI Yeast Anticancer Drug Screen. Data for the rad50 strain (AID 155);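 note: 0% = growth of vehicle-only cultures of the same strain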; conditions: S. cerevisiae rad50 strain growth inhibition, active compounds read high
Procedure, shortened: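 Readout: growth inhibition relative to vehicle-treated cultures. Compound exposure was carried out in a genetically defined yeast strain deficient in DNA damage repair.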

[6] = NCI Yeast Anticancer Drug Screen. Data for the mec2-1 strain (AID 157); conditions: S. cerevisiae mec2-1 strain, active compounds read high
Procedure, shortened: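 Growth inhibition is read against vehicle-treated controls after compound exposure of the mec2-1 yeast strain, which is defective in DNA damage repair or cell cycle control.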

[7] = NCI Yeast Anticancer Drug Screen. Data for the rad14 strain (AID 159);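 note: 0% = growth of vehicle-treated control cultures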; conditions: S. cerevisiae rad14 strain growth inhibition, active compounds read high
Procedure, shortened: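 Growth inhibition vs vehicle controls; genetically altered yeast strain (DNA damage repair defect) treated with test compounds.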

[8] = NCI Yeast Anticancer Drug Screen. Data for the sgs1 mgt1 strain (AID 161);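 note: 0% = growth of cultures given vehicle only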; conditions: S. cerevisiae sgs1 mgt1 strain, active compounds read high
Procedure, shortened: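 Percent growth inhibition was derived by comparing compound-exposed mutant yeast with vehicle-exposed cultures. The strain carries alterations in DNA damage repair.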

[9] = NCI Yeast Anticancer Drug Screen. Data for the CLN2oe strain (AID 163);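 note: 0% = growth of vehicle-only control cultures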; conditions: S. cerevisiae CLN2oe strain, active compounds read high
Procedure, shortened: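 Compound-treated yeast; growth vs vehicle ctrl = % inhibition. Genetically altered strain (cell-cycle control).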

[10] = NCI Yeast Anticancer Drug Screen. Data for the cln2 rad14 strain (AID 165);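 note: 0% = growth equal to vehicle treated cultures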; conditions: S. cerevisiae cln2 rad14 strain, active compounds read high
Procedure, shortened: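 Growth inhibition, relative to vehicle-treated controls, is the read-out. The test organism is a yeast strain with defined genetic alterations, cln2 rad14.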

[11] = NCI Yeast Anticancer Drug Screen. Data for the bub3 strain (AID 167); conditions: S. cerevisiae bub3 mutant strain, active compounds read high
Procedure, shortened: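 Readout: yeast growth inhibition, expressed relative to vehicle-only wells. The test organism is a mutant strain from a panel with lesions in DNA repair or checkpoint genes.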

[12] = NCI Yeast Anticancer Drug Screen. Data for the wt2 strain (AID 169);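 note: 0% = growth of vehicle-treated yeast cultures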; conditions: S. cerevisiae wt2 strain growth inhibition, active compounds read high
Procedure, shortened: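 Compound exposure of yeast; growth compared with vehicle controls; inhibition reported.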

[13] = NCI Yeast Anticancer Drug Screen. Data for the mlh1 strain (AID 171);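 note: 0% = growth of vehicle-treated control cultures of the same strain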; conditions: S. cerevisiae mlh1 strain growth inhibition, active compounds read high
Procedure, shortened: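 Compounds are applied to a genetically altered yeast strain, and its growth is compared with that of vehicle-treated cultures to give percent inhibition.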

[14] = NCI Yeast Anticancer Drug Screen. Data for the sgs1 strain (AID 173);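 note: 0% = growth of vehicle-only control cultures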; conditions: S. cerevisiae sgs1 mutant, active compounds read high
Procedure, shortened: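 Compounds applied to genetically altered yeast; growth compared with vehicle-treated cultures to give % inhibition.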

[15] = NCI Yeast Anticancer Drug Screen. Data for the mlh1 rad18 strain (AID 175); conditions: S. cerevisiae mlh1 rad18 strain growth inhibition, active compounds read high
Procedure, shortened: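 Cells of a genetically altered yeast strain, deficient in DNA damage repair, were treated with compound. Their growth was then compared with that of vehicle-treated cultures to give inhibition.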

[16] = NCI Yeast Anticancer Drug Screen. Data for the rad18 strain (AID 177); conditions: S. cerevisiae rad18 mutant growth inhibition, active compounds read high
Procedure, shortened: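 Compounds are applied to a repair-deficient yeast strain, and growth is compared with that of vehicle-treated cultures to give percent inhibition.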

[17] = at 5.0 µM (retest, dose inferred, filed as 0.5)
[18] = at 50.0 µM (retest, dose inferred, filed as 5.0)

Measured: growth inhibition

CC(=O)Nc1ccc(/C=C/[N+](=O)[O-])cc1
active: [1]; at 100.0 µM 97% | [2]; at 100.0 µM 75% | [3]; at 33.0 µM 72% | [3]; at 100.0 µM 82% | [4]; at 100.0 µM 99% | [5]; at 33.0 µM 91% | [5]; [18] 94% | [5]; at 50.0 µM 85% | [5]; at 100.0 µM 98% | [6]; at 100.0 µM 95% | [7]; at 100.0 µM 99% | [8]; [18] 72% | [9]; at 100.0 µM 71% | [11]; at 100.0 µM 72% | [12]; at 100.0 µM 91% | [13]; at 100.0 µM 96% | [14]; at 100.0 µM 99% | [15]; [18] 91% | [15]; at 50.0 µM 94% | [16]; at 100.0 µM 92%
inactive: [1]; at 1.2 µM 19% | [1]; at 3.7 µM 23% | [1]; at 11.0 µM 43% | [1]; at 33.0 µM 69% | [2]; at 1.2 µM -1% | [2]; at 3.7 µM -3% | [2]; at 11.0 µM -4% | [2]; at 33.0 µM 6% | [3]; at 1.2 µM 22% | [3]; at 3.7 µM 42% | [3]; at 11.0 µM 51% | [4]; at 1.2 µM -2% | [4]; at 3.7 µM -4% | [4]; at 11.0 µM -1% | [4]; at 33.0 µM 20% | [5]; at 1.2 µM 31% | [5]; at 3.7 µM 35% | [5]; [17] -66% | [5]; at 11.0 µM 67% | [6]; at 1.2 µM -1% | [6]; at 3.7 µM -2% | [6]; [17] -42% | [6]; at 11.0 µM 14% | [6]; at 33.0 µM 3% | [6]; [18] 33% | [6]; at 50.0 µM 53.4% | [7]; at 1.2 µM 2% | [7]; at 3.7 µM 11% | [7]; at 11.0 µM 18% | [7]; at 33.0 µM 40% | [8]; [17] -43% | [8]; at 50.0 µM 47.6% | [9]; at 1.2 µM -3% | [9]; at 3.7 µM -1% | [9]; at 11.0 µM 3% | [9]; at 33.0 µM 10% | [10]; [17] -55% | [10]; [18] -19% | [10]; at 50.0 µM 46.2% | [11]; at 1.2 µM -4% | [11]; at 3.7 µM -5% | [11]; [17] -61% | [11]; at 11.0 µM 1% | [11]; at 33.0 µM 6% | [11]; [18] 43% | [11]; at 50.0 µM 68.8% | [12]; at 1.2 µM -4% | [12]; at 3.7 µM -3% | [12]; at 11.0 µM -4% | [12]; at 33.0 µM 11% | [13]; at 1.2 µM -1% | [13]; at 3.7 µM -6% | [13]; at 11.0 µM 1% | [13]; at 33.0 µM 22% | [14]; at 1.2 µM -3% | [14]; at 3.7 µM 11% | [14]; at 11.0 µM 15% | [14]; at 33.0 µM 52% | [15]; [17] -96% | [16]; at 1.2 µM 3% | [16]; at 3.7 µM 6% | [16]; at 11.0 µM 12% | [16]; at 33.0 µM 25%

Cc1cc(=O)oc2c(C)c3occc(=O)c3cc12
inactive: [1]; at 1.2 µM 1% | [1]; at 3.7 µM 2% | [1]; at 11.0 µM 17% | [1]; at 33.0 µM 48% | [2]; at 1.2 µM 4% | [2]; at 3.7 µM -2% | [2]; at 11.0 µM 0% | [2]; at 33.0 µM 5% | [2]; at 100.0 µM 23% | [3]; at 1.2 µM -1% | [3]; at 3.7 µM -1% | [3]; at 11.0 µM 4% | [3]; at 33.0 µM 29% | [3]; at 100.0 µM 67% | [4]; at 1.2 µM -5% | [4]; at 3.7 µM 3% | [4]; at 11.0 µM -11% | [4]; at 33.0 µM -10% | [4]; at 100.0 µM 44% | [5]; at 1.2 µM -1% | [5]; at 3.7 µM 2% | [5]; [17] 24% | [5]; at 11.0 µM 18% | [5]; at 33.0 µM 59% | [5]; [18] 67% | [6]; at 1.2 µM -2% | [6]; at 3.7 µM 0% | [6]; [17] -6% | [6]; at 11.0 µM 4% | [6]; at 33.0 µM 14% | [6]; [18] 21% | [6]; at 50.0 µM 67.2% | [6]; at 100.0 µM 40% | [7]; at 1.2 µM 2% | [7]; at 3.7 µM 2% | [7]; at 11.0 µM 1% | [7]; at 33.0 µM 9% | [7]; at 100.0 µM 28% | [8]; [17] -10% | [8]; [18] 8% | [9]; at 1.2 µM -2% | [9]; at 3.7 µM -1% | [9]; at 11.0 µM 9% | [9]; at 33.0 µM 6% | [9]; at 100.0 µM 29% | [10]; [17] -17% | [10]; [18] 15% | [10]; at 50.0 µM 43.8% | [11]; at 1.2 µM -1% | [11]; at 3.7 µM -1% | [11]; [17] 12% | [11]; at 11.0 µM 3% | [11]; at 33.0 µM 5% | [11]; [18] 19% | [11]; at 100.0 µM 15% | [12]; at 1.2 µM -1% | [12]; at 3.7 µM -2% | [12]; at 11.0 µM 1% | [12]; at 33.0 µM 10% | [12]; at 100.0 µM 32% | [13]; at 1.2 µM -1% | [13]; at 3.7 µM 4% | [13]; at 11.0 µM 2% | [13]; at 33.0 µM 11% | [13]; at 100.0 µM 48% | [14]; at 1.2 µM 0% | [14]; at 3.7 µM -2% | [14]; at 11.0 µM 0% | [14]; at 33.0 µM 6% | [14]; at 100.0 µM 34% | [15]; [17] 11% | [15]; [18] 21% | [15]; at 50.0 µM 63.1% | [16]; at 1.2 µM -1% | [16]; at 3.7 µM -4% | [16]; at 11.0 µM -2% | [16]; at 33.0 µM 7% | [16]; at 100.0 µM 40%
active: [1]; at 100.0 µM 86% | [5]; at 50.0 µM 94.3% | [5]; at 100.0 µM 84% | [8]; at 50.0 µM 74.4% | [11]; at 50.0 µM 78%
